Data published in PubChem BioAssay.
Activity calls are given as the source filed them.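 The calls were made as follows, unless noted: active = inhibition at or above 50% at 10 µM; inactive = inhibition below 50%.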

Columns and labels:
[1] = inhibitors of TNFa-induced NFkB p65 translocation, primary screen, imaging, HUVEC, MLSMR starter and 10KST1 sets (AID 438;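 active = inhibition above 20% together with a positive visual image hit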;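 also: compound added about 3h40 before a 20 min TNFalpha stimulation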;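 as to inhibition: signal is the nuclear over cytoplasmic p65 intensity ratio per well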); settings: HUVEC TNFa-induced p65 nuclear translocation; cell count: measured here: nuclei count (cytotoxicity indicator), at 2.08 µM; inhibition: at 2 µM, stronger effect = higher value, 0% TNFa-plus-vehicle, 100% no-TNFa wells
[2] = inhibitors of mutant huntingtin aggregation, primary screen, imaging, exon1htt(103Q)mCFP cells, high-content imaging (AID 483;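 active = visual image review flags a hit and inhibition of aggregation exceeds 20%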;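 also: compound exposure lasted 3 days before fixation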;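 as to nuclei count: percent of the per-plate median nuclei count of sample wells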); settings: exon1htt(103Q)mCFP cell line, aggregate imaging, at 2 µM; inhibition of aggregation: stronger effect = higher value; nuclei count: measured here: cell count, toxicity
[3] = inhibitors of E-selectin induction by TNFa, primary screen, imaging, HUVEC, immunofluorescence, MLSMR starter and 10KST1 sets (AID 487;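 active = visually confirmed hit in the image check and inhibition above 20%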;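 as to inhibition: signal is fraction of cell area covered by stained E-selectin grains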;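 as to nuclei count: 100% = median nuclei count of all wells on the same plate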); settings: HUVEC TNFalpha-induced E-selectin immunofluorescence imaging, at 2 µM; inhibition: stronger effect = higher value; nuclei count: measured here: cell number, toxicity
[4] = target: Voltage-gated potassium channel subunit beta-2 (Rattus norvegicus) (UniProt P62483); test: KvBeta enzyme negative modulators, primary screen, biochemical, NADPH fluorescence (AID 622;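 active = fluorescence slope higher than the sample average by over 3 SD, cut at about -0.22 in these data, passing the limit was not always enough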;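 also: slope of raw intensity against log time taken from 70 to 1610 s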); settings: recombinant KvBeta, 4-cyanobenzaldehyde reduction, at 10 µM, stronger effect = higher value
Voltage-gated potassium channel subunit beta-2 (Rattus norvegicus), sequence (P62483 whole entry, looked up): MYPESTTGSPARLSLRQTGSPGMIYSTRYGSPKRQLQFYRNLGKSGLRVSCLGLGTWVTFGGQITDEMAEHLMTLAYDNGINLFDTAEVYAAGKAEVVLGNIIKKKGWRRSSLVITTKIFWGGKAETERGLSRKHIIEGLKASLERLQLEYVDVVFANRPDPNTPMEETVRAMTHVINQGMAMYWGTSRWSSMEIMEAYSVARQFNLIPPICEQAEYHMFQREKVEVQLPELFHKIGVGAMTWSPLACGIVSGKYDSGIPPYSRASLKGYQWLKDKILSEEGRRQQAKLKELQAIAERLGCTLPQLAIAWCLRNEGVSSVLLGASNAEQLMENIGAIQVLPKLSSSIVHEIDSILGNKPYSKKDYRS

[5] = target: Voltage-gated potassium channel subunit beta-2 (Rattus norvegicus) (UniProt P62483); test: KvBeta positive modulators, primary screen, biochemical, NADPH fluorescence (AID 623;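 active = NADPH fluorescence slope more negative than the mean of all samples by about 3 SD, 99.7% confidence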;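 also: fluorescence intensity change per second fitted from 20 to 320 s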); settings: Recombinant KvBeta, NADPH fluorescence decrease slope, 10 min; at 10 µM; stronger effect = lower value
[6] = target: Alpha-2C adrenergic receptor (Homo sapiens) (UniProt P18825); test: modulators of alpha2C/GIRK thallium flux, primary screen, cell-based, HEK293 alpha2C/GIRK1/2 (AID 624;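 active = fluorescence slope after compound addition differing from the mean of all screened samples at 99.7% confidence, in either direction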;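 also: slope of fluorescence ratio to pre-addition baseline per second over 15 to 24 s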); settings: thallium flux BTC fluorescence, at 10 µM, actives lie on both sides
Alpha-2C adrenergic receptor (Homo sapiens), sequence (P18825 whole entry, looked up): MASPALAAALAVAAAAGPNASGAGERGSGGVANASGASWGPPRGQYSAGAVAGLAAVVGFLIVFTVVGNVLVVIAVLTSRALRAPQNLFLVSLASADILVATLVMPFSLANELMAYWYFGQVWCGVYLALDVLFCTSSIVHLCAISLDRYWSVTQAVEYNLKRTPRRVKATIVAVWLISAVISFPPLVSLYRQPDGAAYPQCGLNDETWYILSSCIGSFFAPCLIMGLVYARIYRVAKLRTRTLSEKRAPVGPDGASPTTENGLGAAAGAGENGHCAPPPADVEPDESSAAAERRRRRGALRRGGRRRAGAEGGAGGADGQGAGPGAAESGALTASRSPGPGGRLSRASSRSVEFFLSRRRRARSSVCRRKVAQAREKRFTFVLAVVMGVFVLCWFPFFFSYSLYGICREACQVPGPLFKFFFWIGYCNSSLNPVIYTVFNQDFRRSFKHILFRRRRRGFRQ

[7] = inhibitors of Sendai virus-induced IRF3 signaling, primary screen, TLR/RLR signaling modifier project, cell-based, Sendai virus stimulus, luciferase, 10K MLSCN set (AID 602276); settings: HEK293 RL24 IRF3 luciferase reporter, at 10 µM, stronger effect = higher value;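 also: firefly luciferase from ISG56 promoter only with Renilla not read in this screen; 0% = Sendai virus plus DMSO and 100% = medium plus DMSO without virus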
[8] = inhibitors of poly I:C-induced TLR3 signaling, primary screen, cell-based, poly I:C stimulus, luciferase, 10K MLSCN set (AID 602277;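 active = inhibition of the reporter signal at or above 50%; inactive = inhibition below 50%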); settings: HEK293-TLR3 RL24 IRF3 luciferase reporter, at 10 µM, stronger effect = higher value

SMILES | cell count [1] | inhibition [1] | inhibition of aggregation [2] | nuclei count [2] [%] | inhibition [3] | nuclei count [3] [%] | fluorescence slope [4] | NADPH fluorescence slope [5] | slope [6] | inhibition [7] | inhibition [8]
O=c1c(-c2ccc(Br)cc2)coc2c(CN3CCOCC3)c(O)ccc12 | 557 | -2.4% (inactive) | -1.6% (inactive) | 102 | -9.2% (inactive) | 118 | -0.0321 (active) | 3.3e-05 (inactive) | 0.00611 (inactive) | 2.64% (inactive) | -17.1% (inactive)
O=C(C1CCC(N2C(=O)C3CC=CCC3C2=O)CC1)N1CCCCC1 (centres undefined) | 257 | 22.4% (active) | 7.8% (inactive) | 80.1 | 23.7% (inactive) | 97.6 | -0.356 (inactive) | -5.2e-05 (inactive) | 0.00567 (inactive) | 5.96% (inactive) | 27.2% (inactive)
CC(=O)c1cc(Cl)ccc1OC(=O)c1ccco1 | 475 | 0.5% (inactive) | -8.1% (inactive) | 106 | -48.1% (inactive) | 124 | -0.475 (inactive) | -9e-05 (inactive) | 0.00476 (inactive) | 18.4% (inactive) | 21% (inactive)
CCOc1ccccc1C1C(C(=O)Nc2ccc(OC)cc2)=C(C)Nc2nc(CCCO)nn21 (centres undefined) | 659 | -0.3% (inactive) | -30.8% (inactive) | 116 | -35.4% (inactive) | 118 | -0.443 (inactive) | -2.8e-05 (inactive) | 0.00548 (inactive) | -0.537% (inactive) | 17.2% (inactive)
CCn1cc(C(=O)N2CCOCC2)c(=O)c2cc(S(=O)(=O)N(C)C3CCCCC3)ccc21 | 518 | 7.1% (inactive) | 3.9% (inactive) | 84.2 | -29.5% (inactive) | 87.7 | -0.581 (inactive) | -7.6e-06 (inactive) | 0.00672 (inactive) | 12.2% (inactive) | 28.4% (inactive)
CCC(Oc1ccccc1)C(=O)Nc1ccccc1OC (centres undefined) | 352 | 9.2% (inactive) | -9.3% (inactive) | 106 | -33.3% (inactive) | 109 | -0.487 (inactive) | -1.9e-05 (inactive) | 0.00497 (inactive) | 0.598% (inactive) | 19.3% (inactive)
O=c1[nH]c(NCc2ccco2)nnc1Cc1ccccc1Cl | 643 | 1.8% (inactive) | -15.1% (inactive) | 111 | -18.6% (inactive) | 124 | -0.515 (inactive) | -0.000182 (inactive) | 0.0051 (inactive) | 6.89% (inactive) | 40.7% (inactive)
COc1ccc(/C(O)=C2/C(=O)C(=O)N(CCCN(C)C)C2c2ccc(Cl)cc2)cc1OC (centres undefined) | 332 | 4.5% (inactive) | -28.5% (inactive) | 122 | -11.6% (inactive) | 112 | -0.527 (inactive) | -3.6e-05 (inactive) | 0.00513 (inactive) | 12.7% (inactive) | 10.6% (inactive)
COCC(=O)N(Cc1cc2cc(OC)ccc2[nH]c1=O)c1ccccc1 | 412 | 4.3% (inactive) | 1.5% (inactive) | 106 | -47.1% (inactive) | 113 | -0.453 (inactive) | -5.4e-05 (inactive) | 0.00281 (inactive) | 5.46% (inactive) | 19% (inactive)
